# Data from the supplement of paper PMC3334620.
# In all, about 33,000 sequences were measured (“E-score (-0.5 to 0.5)”: median about -0.021, highest 2% from about 0.32 on). The entries come from a sample that favours the highest values as a whole.
# Molecular target: T1, Zap1 (UniProt P47043)
# T1 sequence: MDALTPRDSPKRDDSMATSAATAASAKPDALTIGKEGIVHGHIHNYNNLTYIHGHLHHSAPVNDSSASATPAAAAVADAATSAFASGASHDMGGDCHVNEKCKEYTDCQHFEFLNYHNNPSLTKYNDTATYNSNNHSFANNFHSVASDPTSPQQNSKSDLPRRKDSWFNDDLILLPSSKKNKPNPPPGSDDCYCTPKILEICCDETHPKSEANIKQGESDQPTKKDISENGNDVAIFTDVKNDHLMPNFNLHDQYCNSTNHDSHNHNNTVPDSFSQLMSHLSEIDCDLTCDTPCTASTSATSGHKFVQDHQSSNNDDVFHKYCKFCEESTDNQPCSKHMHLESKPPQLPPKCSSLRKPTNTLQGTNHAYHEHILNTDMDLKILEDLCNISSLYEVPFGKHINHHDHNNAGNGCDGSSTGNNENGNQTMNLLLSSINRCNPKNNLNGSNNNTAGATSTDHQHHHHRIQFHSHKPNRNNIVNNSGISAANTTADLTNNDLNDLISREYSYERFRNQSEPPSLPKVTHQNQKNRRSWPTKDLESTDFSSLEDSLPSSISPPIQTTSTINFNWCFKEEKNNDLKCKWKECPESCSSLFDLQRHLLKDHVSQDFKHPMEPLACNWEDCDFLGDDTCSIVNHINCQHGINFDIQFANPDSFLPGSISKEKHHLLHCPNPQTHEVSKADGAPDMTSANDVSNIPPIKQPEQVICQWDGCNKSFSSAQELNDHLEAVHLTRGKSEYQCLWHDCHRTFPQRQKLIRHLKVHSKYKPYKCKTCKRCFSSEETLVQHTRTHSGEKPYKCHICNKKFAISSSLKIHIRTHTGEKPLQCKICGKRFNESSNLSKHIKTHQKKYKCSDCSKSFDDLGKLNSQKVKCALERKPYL
# Assay: PBM E-score (8-mer binding enrichment) (E-score (-0.5 to 0.5)); higher = stronger / more preferred TF binding
# Settings: protein concentration: 200 nM; construct: GST-full length
# Method: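 Universal 'all 10-mer' protein binding microarrays (Agilent AMADID 015681) probed with GST-tagged S. cerevisiae TFs (full-length or DBD) made by in vitro transcription/translation (PURExpress), about 100-200 nM. Bound TF was detected with fluorescent anti-GST. Each ungapped 8-mer (which stands for itself and its reverse complement) is scored by the PBM enrichment score (E-score), a modified Wilcoxon-Mann-Whitney statistic from -0.5 to +0.5, computed with the Universal PBM Analysis Suite. Scale: above 0.35 generally sequence-specific binding.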
row,Sequence,PBM E-score
1,CCCCTACC,0.0857
2,AGGGAGAG,-0.0798
3,ATACCCTA,0.459
4,ACCTTGGG,0.327
5,AGTGTGAA,-0.13
6,ACCCAAAA,0.345
7,CAAGGTCC,0.151
8,ACTAAAGA,0.00061
9,TATTATGA,0.00643
10,AGTTAGTA,-0.00813
11,CAGCGACA,-0.0507
12,AGTTGTAC,0.146
13,ACATTCGT,-0.0131
14,GTGGTTTA,0.213
15,CCAACTAC,0.0442
16,CTAACCAC,0.325
17,AAACCAGA,0.165
18,AGGTCGTA,0.189
19,CTGAGCCC,-0.179
20,GCTGGGGA,-0.0703
21,ATCAGTTC,-0.0391
22,GCGTGACC,0.326
23,CCCCTTTA,-0.00689
24,TAACCCAA,0.424
25,CGAGCGAA,-0.162

row,Sequence,PBM E-score
1,ACCGTAAT,0.0558
2,CGGGTACA,0.122
3,CGGTCCCA,-0.0137
4,GGATAACA,-0.0812
5,AAGGGGTA,0.334
6,GAAGACCC,0.236
7,GCAACTGC,-0.207
8,AGAGGGTA,0.29
9,AACCTCGG,0.302
10,ATTCTTGA,0.0771
11,AGGTTGCC,0.088
12,CACCAAAA,0.235
13,TGTGAGAA,-0.0687
14,ACGATATC,0.0333
15,CATACCCC,0.348
16,AAGTACCC,0.34
17,ACGGGTCA,0.223
18,AGTACTTC,0.148
19,ACCCCTGC,0.167
20,CGGGTAAG,-0.078
21,ACGGCTCC,-0.198
22,GGAGGTAA,0.289
23,CGCTCACG,-0.0384
24,CGCCTCAA,-0.107
25,AGAGTCAT,-0.0584

row,Sequence,PBM E-score
1,AGACTTAG,-0.306
2,ACGGTTGC,0.117
3,CTACCCTA,0.291
4,TAGTACCA,0.163
5,ACCCTGGG,0.376
6,GCCTTTAA,0.0959
7,GGTACTCA,0.329
8,ATCTGAGG,0.094
9,GCGGTAAA,0.165
10,ATTTCTCG,0.176
11,ACCCTCCG,0.228
12,AGGTACCC,0.451
13,AGTAACAA,0.161
14,CTTAACGA,-0.00709
15,AAGACCGC,0.0669
16,AGATACCA,0.137
17,ACCCTTGA,0.383
18,TGTAATAA,0.133
19,AAGGGGTG,0.167
20,GCTTCAGA,-0.167
21,CGAAGCAA,-0.00093
22,TGAGTGCA,-0.113
23,AAGTACCG,0.134
24,CACCCGGA,0.235
25,ACCTTAAG,0.269

row,Sequence,PBM E-score
1,GAAGGGTC,0.211
2,CGTTAGCC,-0.0813
3,ACCATAAT,0.255
4,GAGAGCAC,-0.00012
5,ACCCTGAC,0.335
6,AAAACCCC,0.276
7,CATCAAGG,0.0235
8,ATAACAGC,-0.0193
9,AACTAACA,0.153
10,CCCCATAG,0.201
11,ATTGACTG,-0.136
12,GAGTGCAA,0.0286
13,CAAATAAC,0.322
14,CTTGGCGC,0.0977
15,ACATACGA,0.0717
16,ATGACCTC,0.442
17,CGGGGTTC,0.168
18,ATCGTGCG,0.158
19,ACGGTCAA,0.177
20,AAGGTAAC,0.432
21,ACAACCCG,0.398
22,ACCCTCTA,0.355
23,CTTGCTAC,0.0655
24,AGAGTTAA,-0.086
25,AAAAGGTA,0.405

row,Sequence,PBM E-score
1,AGTACCTA,0.299
2,ACCCCTCG,0.347
3,GCCCTTGA,0.00462
4,ACAGAACC,0.0979
5,AAGCACTC,-0.146
6,AGGTCAGA,0.149
7,GAGGGTCA,0.397
8,AAAGGGCA,-0.0435
9,AGCCTTAA,-0.0565
10,ACCTACCC,0.316
11,AATAACCT,0.454
12,CACGATCC,0.141
13,GAACCGCA,0.149
14,TCCTACCA,-0.13
15,CACCACTA,0.22
16,CACTACCA,0.22
17,CCTTGGTC,0.0233
18,AAGAGATG,-0.16
19,CTAGGTAC,0.115
20,CAAGCTCA,-0.197
21,AAAGGTAA,0.361
22,GCGTAACC,0.446
23,AGGGTCGC,0.364
24,CCCTGCGA,0.0758
25,GCAGGGGA,-0.177

row,Sequence,PBM E-score
1,AGGGGTGA,0.219
2,AACCATTA,0.365
3,ATATCAGA,0.0906
4,CGGGGTCA,0.332
5,ACCTTTCC,0.107
6,GTACCGCA,0.383
7,CGCTGATA,-0.172
8,GGGGGTTA,0.0334
9,CTCCACGC,-0.241
10,AGATTAAA,0.2
11,CTTAACAC,0.0174
12,ATGAGGTG,0.0386
13,ACTGAATC,-0.0382
14,ACCCCAAG,0.311
15,AAACCCTG,0.337
16,CCCCTCGG,0.34
17,TCGCGAGA,0.117
18,CCCTACAC,0.0286
19,CTGAAGTA,0.0214
20,GTACTGAA,0.317
21,AGATCGCA,-0.127
22,GTGCGCCA,-0.175
23,GCTGGTGA,0.0777
24,GCAGGCAA,-0.144
25,AGTAACTG,-0.154

row,Sequence,PBM E-score
1,CATTCTAG,-0.0521
2,TGCCTTAA,-0.0666
3,CGATAACG,-0.174
4,CGGCTAGA,-0.178
5,AACTAAAC,0.181
6,AGGGTGGA,0.163
7,CAGGTACA,0.101
8,AACTACCT,0.286
9,ACCCCCTC,-0.0959
10,ATGGGGTG,0.143
11,CGGACCCA,0.195
12,GACAACCC,0.35
13,GCTGGTCA,0.0223
14,GACCGCGA,0.259
15,AATGACTA,-0.136
16,AGGTCGTC,0.0799
17,AATGACGT,-0.0682
18,ACGGTCAT,0.359
19,CCCCTAGA,0.147
20,ACAAAAAC,0.182
21,TAGGACGA,-0.113
22,AACCCCGA,0.266
